# Laboratory results: PubChem BioAssay (NCATS)
# “And” between values parts separate entries of the source, which are not always exact repeats. Equal entries are not always repeated. Values without a mark were called inactive. Records with an inconclusive call do not appear. Where a call stands in place of a potency, no number is given. The source made the active and inactive calls. Unless noted, calls follow the shape of the dose curve; as a rule, active = well fitted curve in the direction sought with a large enough effect; inconclusive = small, poorly fitted or top-dose-only effect, or another doubt; inactive = no such curve, though single readings can be large; an effect the other way counts as inactive or inconclusive.
# Columns and labels:
# [1] = target: Luciferin 4-monooxygenase (Photinus pyralis) (UniProt P08659); test: Biochemical firefly luciferase enzyme assay for NPC (AID 624030); also: nearly all actives have a fitted effect of over 70% in size; also: potency is read from the fitted curve at half-maximal effect
# Luciferin 4-monooxygenase (Photinus pyralis), sequence (P08659 whole entry, looked up): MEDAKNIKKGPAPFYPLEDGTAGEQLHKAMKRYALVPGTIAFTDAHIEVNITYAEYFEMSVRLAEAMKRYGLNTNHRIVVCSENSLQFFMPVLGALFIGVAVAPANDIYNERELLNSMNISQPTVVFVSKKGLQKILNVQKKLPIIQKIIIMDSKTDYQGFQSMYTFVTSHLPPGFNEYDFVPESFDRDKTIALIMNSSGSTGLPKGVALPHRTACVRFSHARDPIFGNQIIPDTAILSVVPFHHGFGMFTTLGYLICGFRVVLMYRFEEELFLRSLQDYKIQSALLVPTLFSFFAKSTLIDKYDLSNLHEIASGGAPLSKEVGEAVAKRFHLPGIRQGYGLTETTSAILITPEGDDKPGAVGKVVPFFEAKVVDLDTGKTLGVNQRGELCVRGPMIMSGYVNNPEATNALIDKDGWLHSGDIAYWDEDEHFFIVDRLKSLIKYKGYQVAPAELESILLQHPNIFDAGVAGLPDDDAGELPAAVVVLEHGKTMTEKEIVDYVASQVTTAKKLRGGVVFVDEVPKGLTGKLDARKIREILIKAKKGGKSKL
# Summary of the method: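 Purified P. pyralis luciferase at 10 nM in 50 mM Tris Acetate (final), luminescence read within 5 minutes of enzyme addition to compounds. Activity normalised to PTC124 versus DMSO; concentration-response curves classed by r2, magnitude and activity.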
# [2] = S16 Schwann cell viability assay (CellTiter-Glo assay) (AID 624031); also: nearly all actives have a fitted effect of over 70% in size; also: potency is read from the fitted curve at half-maximal effect
# Summary of the method: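 This viability control uses native rat S16 Schwann cells grown in DMEM plus 10% FBS. After a 24 h compound treatment at 37 °C, CellTiter-Glo luminescence reports ATP content, scaled against DMSO-treated and cell-free wells.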
# [3] = S16 Schwann cell PMP22 intronic element firefly luciferase assay (AID 624032); also: nearly all actives have a fitted effect of over 30% in size; also: potency is read from the fitted curve at half-maximal effect
# Summary of the method: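 Rat S16 Schwann cells stably carrying firefly luciferase driven by a PMP22 intronic element, in 10% FBS, treated 24 h at 37 C. ONE-Glo luminescence normalized to PTC124 control and DMSO (0%); curves classed by r2, magnitude and activity.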
# [4] = qHTS assay for small molecule activators of the p53 signaling pathway (AID 651743; active = well fitted activation curve with a large enough effect in the signal ratio, not every such curve was filed as active; the % refers to the signal ratio; also: series mostly up to about 92 µM); conditions: HCT-116 p53RE-bla, beta-lactamase FRET ratio, 16 h; activation: stronger effect = higher value
# Summary of the method: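 Reporter: beta-lactamase driven by p53 response elements, stably integrated in HCT-116 cells. Cells seeded at 4,000/well, 5 h preincubation, compound (DMSO) 16 h at 37 C; B/G FRET substrate 2 h RT; fluorescence intensity read.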
# [5] = qHTS assay for small molecule activators of the nuclear factor-kappa B (NF-kB) signaling pathway (AID 651749; active = well fitted activation curve with a large enough effect in the signal ratio; the % refers to the signal ratio; also: series mostly up to about 77 µM); conditions: NF-kB-bla ME-180 cells, beta-lactamase FRET ratio, 16 h; stronger effect = higher value
# Summary of the method: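 NF-kB-bla ME-180 cells, 2,000/well; 23 nL compound or DMSO pinned; 16 hr, 37C/5% CO2; beta-lactamase FRET read-out.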
# [6] = qHTS assay for small molecule disruptors of the mitochondrial membrane potential - 1 hr assay (AID 651754; calls by dose curve; also: nearly all actives have a fitted effect of over 35% in size; also: potency is read from the fitted curve at half-maximal effect)
# Summary of the method: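 Read-out: dye fluorescence at 490 nm ex/535 nm em (monomers) and 540 nm ex/590 nm em (aggregates) in HepG2 cells. Compound exposure 1 hr at 37C, followed by 30 min dye loading.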
# [7] = S16 Schwann cell PMP22 intronic element beta-lactamase assay (AID 624044; calls by dose curve; also: nearly all actives have a fitted effect of over 15% in size; also: potency is read from the fitted curve at half-maximal effect)
# Summary of the method: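 Beta-lactamase reporter under a PMP22 intronic regulatory element in stable S16 rat Schwann cells; 24 h compound exposure. 460 nm blue signal normalized between DMSO (0%) and potassium clavulanate, with 535 nm FRET tracking viability; curves classed by r2 and response.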
# [8] = target: Glutaminase kidney isoform, mitochondrial (Homo sapiens) (UniProt O94925); test: qHTS for Inhibitors of Glutaminase (GLS): LOPAC Validation (AID 624146);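 also: glutamate product detected by oxidase and peroxidase coupled Amplex red fluorescence gain; series mostly up to about 46 µM; nearly all actives have a fitted effect of over 60% in size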
# Glutaminase kidney isoform, mitochondrial (Homo sapiens), sequence (O94925 whole entry, looked up, canonical isoform): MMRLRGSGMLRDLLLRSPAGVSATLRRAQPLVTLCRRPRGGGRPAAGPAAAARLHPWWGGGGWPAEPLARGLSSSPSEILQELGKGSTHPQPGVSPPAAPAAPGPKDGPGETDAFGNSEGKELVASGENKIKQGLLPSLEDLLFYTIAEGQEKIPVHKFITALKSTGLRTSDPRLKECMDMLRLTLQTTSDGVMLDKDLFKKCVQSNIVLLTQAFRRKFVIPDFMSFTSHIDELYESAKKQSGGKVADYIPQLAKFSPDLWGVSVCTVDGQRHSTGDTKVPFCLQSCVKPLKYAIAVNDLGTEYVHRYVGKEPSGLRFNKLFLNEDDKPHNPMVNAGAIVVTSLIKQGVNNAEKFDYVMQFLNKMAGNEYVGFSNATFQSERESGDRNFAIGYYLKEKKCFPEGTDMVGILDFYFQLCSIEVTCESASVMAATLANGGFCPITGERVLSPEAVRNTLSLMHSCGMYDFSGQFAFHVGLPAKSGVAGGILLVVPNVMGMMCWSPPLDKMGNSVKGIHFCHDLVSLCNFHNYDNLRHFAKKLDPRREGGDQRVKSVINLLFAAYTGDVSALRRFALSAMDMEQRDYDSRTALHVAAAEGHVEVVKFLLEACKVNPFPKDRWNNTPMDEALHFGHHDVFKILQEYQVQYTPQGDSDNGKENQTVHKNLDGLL
# Summary of the method: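 Coupled fluorescence readout: glutamate oxidase/HRP/Amplex Red detect glutamate formed by hKGA from L-glutamine (1 mM solution added). Buffer 45 mM KH2PO4 pH 8.2, 0.02% Tween-20; reads at t0 and 30 min RT.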
# [9] = qHTS of Trypanosoma Brucei Inhibitors: LOPAC Validation (AID 624147)
# Summary of the method: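 Screened from lowest to highest concentration, compounds were pinned into TbPYK/substrate mixtures, and ADP (130 uM final) was added. Plates sat at room temperature for 45 min prior to Kinase-Glo Plus detection by luminescence.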
# [10] = target: Glucagon-like peptide 1 receptor (Homo sapiens) (UniProt P43220); test: qHTS of GLP-1 Receptor Agonists: LOPAC Validation (AID 624148);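 also: higher luminescence signal means agonism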
# Glucagon-like peptide 1 receptor (Homo sapiens), sequence (P43220 whole entry, looked up): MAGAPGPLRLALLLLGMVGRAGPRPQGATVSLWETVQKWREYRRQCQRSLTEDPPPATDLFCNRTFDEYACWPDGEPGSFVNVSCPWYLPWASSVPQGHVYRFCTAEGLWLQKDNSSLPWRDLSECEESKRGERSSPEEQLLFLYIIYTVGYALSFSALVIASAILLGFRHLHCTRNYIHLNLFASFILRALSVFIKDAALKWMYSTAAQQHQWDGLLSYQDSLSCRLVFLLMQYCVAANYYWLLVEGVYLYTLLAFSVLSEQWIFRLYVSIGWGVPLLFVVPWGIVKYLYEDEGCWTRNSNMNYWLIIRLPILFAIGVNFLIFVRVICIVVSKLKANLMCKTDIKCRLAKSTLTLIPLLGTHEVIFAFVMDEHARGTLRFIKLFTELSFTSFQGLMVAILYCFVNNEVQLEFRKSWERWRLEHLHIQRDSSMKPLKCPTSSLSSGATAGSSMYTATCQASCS
# Summary of the method: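 HEK293 cells stably co-expressing GLP-1R and a cAMP-responsive luciferase reporter, plated 12 hours before compound, then incubated 4-6 hr at 37 deg C. Luminescence read 12 min after detection reagent.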
# [11] = qHTS of Nrf2 Activators: LOPAC Validation (AID 624149)
# Summary of the method: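 AREc32_Fluc cells, 1000/well, OPTI-MEM + 5% FBS, o/n 37 deg C 5% CO2; compound pin-transfer, 24 hr 37 deg C; Steady-Glo 30 min RT, luminescence read.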
# [12] = HTS Assay for Allosteric Antagonists of the Human D2 Dopamine Receptor: Hit Validation in HTRF (AID 624455)
# Summary of the method: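 HTRF read-out; cells stably expressing D1 receptor; hits scored for inhibition of D1-mediated response. Primary screen: calcium flux, force-coupled inducible Hek293 Trex D2 line, antagonism vs EC80 dopamine.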
# [13] = qHTS assay for small molecule agonists of the antioxidant response element (ARE) signaling pathway (AID 651741; active = well fitted activation curve with a large enough effect in the signal ratio; the % refers to the signal ratio; also: potency is read from the fitted curve at half-maximal effect)
# Summary of the method: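 HepG2 ARE-bla reporter cells, 2,000/well; 5 h settle at 37 C/5% CO2; compound pin transfer (23 nL, DMSO); 16 h at 37 C; LiveBLAzer B/G FRET substrate, 2 h RT; fluorescence intensity read.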
compound,measurement,setting,value
Cc1cc(O)ccc1Cl,Potency,[1],inactive
same,Potency,[2],inactive
same,Potency,[3],inactive
same,activation,[4],-0.548%
same,activation,[5],-0.28%
same,Potency,[6],inactive
S=C(SSC(=S)N1CCCCC1)N1CCCCC1,Potency,[1],8.09 µM (active)
COC(=O)[C@@H](N)CCCN=C(N)N[N+](=O)[O-],Potency,[1],inactive
same,Potency,[2],inactive
same,Potency,[3],inactive
same,Potency,[7],inactive
same,Potency,[8],inactive
same,outcome,[9],inactive
same,outcome,[10],inactive
same,outcome,[11],inactive
same,Potency,[12],inactive
CC(=O)[O][Hg][c]1ccccc1,Potency,[1],2.56 µM (active)
same,Potency,[2],907 nM (active)
same,Potency,[3],1.14 µM (active)
same,Potency,[7],14.1 µM (active)
same,Potency,[13],47.3 µM (active)
same,Potency,[6],16.8 µM (active)
NC(=O)CN1CC(O)CC1=O (stereo unspecified),Potency,[1],inactive
same,Potency,[2],inactive
same,Potency,[3],inactive
same,Potency,[7],inactive
same,Potency,[8],inactive
same,outcome,[9],inactive
same,outcome,[10],inactive
same,outcome,[11],inactive
same,Potency,[12],inactive
CN(C)[C@@H]1C(=O)C(C(N)=O)=C(O)[C@@]2(O)C(=O)C3=C(O)c4c(O)cccc4[C@@](C)(O)[C@H]3[C@H](O)[C@@H]12,Potency,[1],inactive
same,Potency,[2],inactive
same,Potency,[3],inactive
same,Potency,[7],inactive
C1CCC(NC2CCCCC2)CC1,Potency,[1],inactive
same,Potency,[2],inactive
same,Potency,[3],inactive
same,Potency,[13],inactive
same,activation,[4],-5.71% and -0.896% and -1.09%
CC(=O)OCC1=C(C(=O)O)N2C(=O)[C@@H](N)[C@@H]2SC1,Potency,[1],inactive
same,Potency,[2],inactive
same,Potency,[7],inactive
O=C(O)COc1ccccc1,Potency,[1],inactive
same,Potency,[2],inactive
same,Potency,[3],inactive
same,Potency,[13],inactive
same,activation,[4],-8.89%
same,activation,[5],-0.0582%
CCC1(CCC(C)C)C(=O)NC(=O)NC1=O,Potency,[1],inactive
C[C@]12N[C@H](Cc3ccccc31)c1ccccc12,Potency,[1],inactive
same,Potency,[8],inactive
same,outcome,[9],inactive
same,outcome,[10],inactive
same,outcome,[11],inactive
same,Potency,[12],inactive
Cc1ccc(Cl)c(O)c1,Potency,[1],inactive
same,Potency,[2],inactive
same,Potency,[3],inactive
CCCN1CCC[C@H](c2cccc(O)c2)C1,Potency,[1],inactive
same,Potency,[2],inactive
same,Potency,[3],inactive
same,Potency,[7],inactive
same,Potency,[8],inactive
same,outcome,[9],inactive
same,outcome,[10],inactive
same,outcome,[11],inactive
CC[N+]1(CCOC(=O)C(O)(c2ccccc2)c2ccccc2)CCCCC1,Potency,[1],inactive
same,Potency,[2],inactive
same,Potency,[7],inactive
CC(C)(C)NC[C@H](O)c1ccc(O)cc1Cl,Potency,[1],inactive
c1ccc(C2(c3ccccc3)CC2C2=NCCN2)cc1 (stereo unspecified),Potency,[1],inactive
same,Potency,[2],inactive
same,Potency,[3],inactive
same,Potency,[7],inactive
same,Potency,[8],inactive
same,outcome,[9],inactive
same,outcome,[10],inactive
same,outcome,[11],inactive
same,Potency,[12],inactive
CN1C2CCC1CC(OC(=O)c1cc(Cl)cc(Cl)c1)C2 (stereo unspecified),Potency,[1],inactive
same,Potency,[7],inactive
same,Potency,[8],inactive
same,outcome,[9],inactive
same,outcome,[10],inactive
same,outcome,[11],inactive
same,Potency,[12],inactive
CCCCc1ccc(C(=O)O)nc1,Potency,[1],inactive
same,Potency,[2],inactive
same,Potency,[3],inactive
same,Potency,[8],inactive
same,outcome,[9],inactive
same,outcome,[10],inactive
same,outcome,[11],inactive
same,Potency,[12],inactive
C[C@@H]1[C@H](O)[C@@H](C)C=CC=CCCC=CC=CC=CC=C[C@H](O[C@H]2O[C@@H](C)[C@H](O)[C@@H](N)[C@@H]2O)CC2O[C@](O)(C[C@@H](O)[C@H](O)CC[C@@H](O)C[C@@H](O)C[C@@H](O)CC(=O)O[C@H]1C)C[C@H](O)[C@H]2C(=O)O,Potency,[1],inactive
CC(C)NC(C)Cc1ccc(I)cc1 (stereo unspecified),Potency,[1],inactive
same,Potency,[2],inactive
same,Potency,[3],inactive
same,Potency,[7],inactive
same,Potency,[8],inactive
same,outcome,[9],inactive
same,outcome,[10],inactive
same,outcome,[11],inactive
same,Potency,[12],inactive
O=[N+]([O-])c1ccc([As](=O)(O)O)cc1,Potency,[1],inactive
same,Potency,[2],inactive
same,Potency,[3],inactive
Nc1c(Cl)c(Cl)c(Cl)c(Cl)c1Cl,Potency,[1],inactive
CCCCCCCCCC(CC)c1ccc(S(=O)(=O)O)cc1 (stereo unspecified),Potency,[1],inactive
same,Potency,[2],inactive
same,Potency,[3],inactive
same,Potency,[7],inactive
COC(C)(C)CCCC(C)C/C=C/C(C)=C/C(=O)OC(C)C (stereo unspecified),Potency,[1],inactive
same,Potency,[2],inactive
same,Potency,[7],inactive
same,Potency,[13],48.6 µM (active) and 66.8 µM (active)
same,activation,[4],-4.75% and -1.61%
same,activation,[5],-3.22% and 0.402%
same,Potency,[6],inactive
COC(=O)c1cncn1C(C)c1ccccc1 (stereo unspecified),Potency,[1],inactive
same,Potency,[2],inactive
same,Potency,[3],inactive
same,Potency,[7],inactive
CC(O)CN1CCN(CC(=O)[O-])CCN(CC(=O)[O-])CCN(CC(=O)[O-])CC1.[Gd+3] (stereo unspecified),Potency,[1],inactive
C[N+](C)(C)CC(=O)O,Potency,[1],inactive
O=C(O)C(Cl)Cl,Potency,[1],inactive
same,Potency,[2],inactive
same,Potency,[3],inactive
same,Potency,[13],inactive
C[C@]12CCC(=O)C(O)=C1CC[C@@H]1[C@H]3CCC(=O)[C@@]3(C)CC[C@@H]12,Potency,[1],inactive
same,Potency,[7],inactive
C=CCN1CC[C@]23CCCCC2[C@H]1Cc1ccc(O)cc13 (stereo partly specified),Potency,[1],inactive
same,Potency,[2],inactive
same,Potency,[3],inactive
same,Potency,[7],inactive
same,Potency,[8],inactive
same,outcome,[9],inactive
same,outcome,[10],inactive
same,outcome,[11],inactive
same,Potency,[12],inactive
